Bioassay records from PubChem BioAssay.
TDP1 cell noCPT: qHTS for Inhibitors of human tyrosyl-DNA phosphodiesterase 1 (TDP1): qHTS in cells in absence of CPT; DT40 Tdp1-/- hTDP1 cells, no CPT, ATP luminescence, 48 h; Potency, µM (top dose mostly 46.2 µM), for inactives: at the top dose activity change, negative = growth inhibition, most hits filed as inhibitors; 420,000 compounds, 15% hits; note: potency is the fitted concentration of half-maximal effect; % is set by controls: 0 for no effect and ±100 for the full control effect; nearly all actives have a fitted effect of over 55% in size
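Growth of hTDP1-complemented DT40 Tdp1-knockout cells is measured by ATP luminescence after at least 48 hr compound exposure at 37 °C, with DMSO substituting for the 20 nM CPT used in the parallel screen.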
IL-1B inflam inh: inhibitors of inflammasome signaling (IL-1 beta secretion); THP-1 LPS/ATP IL-1B secretion, AlphaLISA, 16 h; active compounds read low; activity change, % at 57.5 µM; 360,000 compounds, 4.7% hits; in the data active = activity change below about -50%; inconclusive = mostly about -30% to -49%; note: % is set by controls: 0 for no effect and ±100 for the full control effect
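Secreted IL-1B measured by AlphaLISA bead assay after 16 h compound exposure of THP-1 cells; compounds (final up to 57.5 uM) added 1 h before LPS (250 ng/mL) and ATP (1.25 mM) stimulation; lower signal means less secretion.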
S-ASM inh: human S-ASM enzyme inhibition; P17405; placental ASM, HMU-PC fluorogenic substrate, 60 min; Potency, µM (highest dose often 57.5 µM), for the others: at the top dose activity change, negative = inhibition, actives largely listed as inhibitors; 340,000 compounds, 0.006% hits; AID 504937; note: potency is the fitted concentration of half-maximal effect
Target sequence (P17405 47-631 limits assumed): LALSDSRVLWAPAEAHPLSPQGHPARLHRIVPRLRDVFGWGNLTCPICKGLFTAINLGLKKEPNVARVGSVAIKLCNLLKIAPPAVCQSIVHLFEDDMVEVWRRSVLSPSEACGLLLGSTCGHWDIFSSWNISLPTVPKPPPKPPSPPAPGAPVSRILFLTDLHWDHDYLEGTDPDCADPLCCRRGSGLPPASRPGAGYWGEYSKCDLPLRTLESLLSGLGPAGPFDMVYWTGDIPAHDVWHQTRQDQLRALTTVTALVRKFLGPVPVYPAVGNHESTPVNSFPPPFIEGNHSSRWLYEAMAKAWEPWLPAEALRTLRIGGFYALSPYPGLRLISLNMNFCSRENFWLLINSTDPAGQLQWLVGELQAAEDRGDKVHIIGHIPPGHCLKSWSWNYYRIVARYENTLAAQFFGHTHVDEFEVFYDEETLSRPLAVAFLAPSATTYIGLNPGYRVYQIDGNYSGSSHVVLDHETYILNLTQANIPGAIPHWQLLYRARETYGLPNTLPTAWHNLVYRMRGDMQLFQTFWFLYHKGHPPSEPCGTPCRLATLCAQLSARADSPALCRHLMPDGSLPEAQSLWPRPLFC
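qHTS format. ASM enzyme prepared from human placenta hydrolyses the fluorogenic substrate HMU-PC0 (9 uM final) over 60 min at 37 °C after a 10 min compound preincubation.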
TGFb SMAD3 inh: inhibitors of TGF-b signaling; HepG2 CAGA-GFP TGF-b/SMAD3 reporter, GFP fluorescence, 18 h; TGF-beta stimulated, 500 pg/mL final; Potency, µM (top dose mostly 46.1 µM), without a hit: top-dose activity, negative = inhibition, hits mostly inhibitors; 410,000 compounds, 1.2% hits; note: potency is the fitted concentration of half-maximal effect; % is set by controls: 0 for no effect and ±100 for the full control effect; nearly all actives have a fitted effect of over 65% in size
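Inhibition of TGF-beta-driven CAGA-GFP reporter expression in HEPG2 cells is measured by cellular GFP fluorescence after 18 h stimulation with 500 pg/mL recombinant TGF-beta in 1% FBS medium at 37 degrees C.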
TDP1 cell CPT: growth inhibition of DT40 Tdp1-/-;hTDP1 cells with camptothecin (screen for TDP1 inhibitors) | Potency, µM (titrated, usually from 46.2 µM), without a hit: at the top dose activity change, negative = growth inhibition, actives largely listed as inhibitors | chicken DT40 Tdp1-/-;hTDP1 cells + 20 nM CPT, ATP luminescence, 48 h | 420,000 compounds, 12% hits; note: potency is the fitted concentration of half-maximal effect; % is set by controls: 0 for no effect and ±100 for the full control effect; nearly all actives have a fitted effect of over 55% in size
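Chicken DT40 Tdp1-/- cells complemented with human TDP1, 400 cells/well, exposed to compounds plus 20 nM camptothecin for at least 48 h at 37 C; viability read as ATP content by CellTiter-Glo luminescence.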
HepG2 tox: HepG2 cytotoxicity, counter-screen for TGF-b inhibitors | Potency, µM (highest dose often 46.1 µM), for the others: top-dose activity change, negative = cytotoxicity, hits mostly cytotoxic | HepG2 CAGA-GFP viability, ATP luminescence, 18 h | 410,000 compounds, 0.76% hits; note: potency is the fitted concentration of half-maximal effect
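CellTiter-Glo luminescence gave cytotoxicity after 18 hours at 37 degrees C. The cells were HepG2 CAGA-GFP in 1% FBS DMEM, stimulated with 500 pg/mL TGF-beta after compound addition. %Activity was normalised to no-cell wells (complete cell-killing) and DMSO (no toxicity), and curves were fitted and classified.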
* hit, by the source's call; i = inactive; u = inconclusive; x = not tested or not shown; [ ] = dose if it differs, or a comment. Rows were chosen to be rich in hits. Some 19% of all compounds tested hit in one or more screens of this group. Unless noted, calls come from the whole dose curve; as a rule, active = well fitted curve in the direction sought with a large enough effect; inconclusive = small, poorly fitted or top-dose-only effect, or another doubt; inactive = no such curve, though single readings can be large; an effect the other way counts as inactive or inconclusive.

SMILES | TDP1 cell noCPT | IL-1B inflam inh | S-ASM inh | TGFb SMAD3 inh | TDP1 cell CPT | HepG2 tox
N#Cc1c(-c2ccccc2)cc(-c2ccccc2)nc1SCCC(=O)O | u | 3.3 | 5.1% | -3.2% | u | -18.6%
CCCc1nnc(NC(=O)c2cc(=O)c3cc(Cl)ccc3o2)s1 | 3.3% | x | x | -10.0% | 1.3% | -10.6%
Cc1cc2c(cc1C)-n1nnnc1C(N(C)Cc1ccccc1)C(=O)N2 (stereo not given) | 14.6µM* | 8.4 | x | x | 20.6µM* | x
COCC1CCCN(Cc2ccc3c(c2)CN(C(=O)c2cnn(C(C)C)c2)CCO3)C1 (stereo not given) | -22.2% | x | x | x | 12.7%[9.04 µM] | x
COc1ccc(NC(=O)c2cc(-c3ccc(C)o3)nc3ccccc23)c(OC)c1 | 11.6µM* | -18.9 | 5.4% | 27.1% | u | -55.7%
O=c1c2oc3ccccc3c2n(Cc2ccc(Cl)cc2)c(=O)n1Cc1ccccc1 | u | x | x | 6.3% | u | -1.7%
CCOC(=O)C(=O)/C(C#N)=C/Nc1ccccc1 | -9.4% | 5.1 | -1.3% | -5.7% | 3.5% | 4.9%
C=CC(C)(C)c1c(O)c(CC=C(C)C)c(O)c2c(=O)c3ccc(O)c(O)c3oc12 | 18.4µM* | 83.0 | -16.5% | 11.2µM* | 16.4µM* | 14.1µM*
CCOC(=O)N1CCN(C(=O)C2CCN(C(=O)c3cc4sccc4n3CC)CC2)CC1 | u | 7.6 | 6.0% | -3.6% | -21.0% | -15.3%
CCCN1CCN(CCCNC(=O)c2cc3c(=O)n(C)c4ccccc4c3n2C)CC1 | u | -22.2 | 7.1% | 4.8% | u | -16.5%
CC(c1nc2ccccc2[nH]1)n1c(=O)c(-c2cccnc2)nc2ccccc21 (stereo not given) | u | -88.2* | x | x | 23.1µM* | x
OC(c1ccccc1)C(Nc1ccccn1)c1ccccc1 (stereo not given) | u | 0.3 | 1.0% | -1.3% | -7.3% | -0.9%
COc1cccc(CNS(=O)(=O)c2cc3c4c(c2)CCN4C(=O)CC3)c1 | -0.9% | -12.9 | 5.6% | 4.2% | -9.9% | -14.5%
CC(C)C1=CC(=Nc2ccc(S(N)(=O)=O)cc2)C=C(C(C)C)C1=O | 23.1µM* | -56.9* | -7.2% | u | 16.4µM* | 11.2µM*
CC(OC(=O)c1cc(S(=O)(=O)N2CCOCC2)ccc1F)C(=O)NC1CCCC1 (stereo not given) | -3.8% | -16.3 | 3.1% | 6.6% | -8.3% | -8.2%
CN(CC(=O)Oc1ccc(-c2nnco2)cc1)S(=O)(=O)c1ccc(F)cc1 | -2.8% | 8.4 | -0.8% | -11.5% | 6.8% | 0.5%
CCCCSc1nnc2c(n1)OC(c1ccc(C)s1)Nc1ccccc1-2 (stereo not given) | 11.6µM* | x | x | 1.1% | 18.4µM* | -10.5%
COCCCn1c(SCc2nnc(-c3ccccc3)o2)nc2sc3c(c2c1=O)CCC3 | u | 16.0 | -9.1% | -19.4% | u | -0.9%
CC(=O)OCCNc1cc(SCc2ccco2)c2nonc2c1[N+](=O)[O-] | 18.4µM* | -52.4* | -15.0% | u | u | -58.1%
COc1ccc(C(=O)N2C(=O)c3ccc(N)cc3C2=O)cc1 | -5.9% | -14.8 | 17.0% | 24.9% | -11.5% | -38.8%
O=C(COC(=O)c1cc(S(=O)(=O)N2CCCCC2)ccc1N1CCOCC1)c1ccccc1Cl | -28.0% | -1.2 | x | 0.7% | -13.5% | -0.6%
CC(C)(C)c1ccc(C(=O)N2CCC2(C)C(=O)Nc2cccc3ncccc23)cc1 (stereo not given) | 20.6µM* | 19.9 | x | 0.2% | 23.1µM* | -7.0%
Fc1cccc(Cl)c1CSc1nnc(COc2cccc3cccnc23)o1 | -25.6% | -50.5* | -3.9% | -10.9% | -21.9% | -15.3%
Cc1cccc(N2CCN(C(c3ccccc3)c3nnc(-c4ccccc4F)o3)CC2)c1C (stereo not given) | 23.1µM* | x | x | -29.6% | 14.6µM* | -14.6%
CC(=O)Nc1ccc(NC(=O)Cn2c(=O)ccc3cc(S(=O)(=O)N4CCC(C)CC4)ccc32)cc1 | u | x | x | -4.6% | 1.5% | 1.8%
SMILES | TDP1 cell noCPT | IL-1B inflam inh | S-ASM inh | TGFb SMAD3 inh | TDP1 cell CPT | HepG2 tox
CC(C)(C)C(=O)Nc1cc(-c2cccc(Br)c2)nn1-c1ccccc1 | 20.6µM* | x | x | -23.3% | u | -17.8%
O=C(COc1ccc(-n2ccnc2)cc1)Nc1cccc(Cl)c1 | u | -9.6 | 2.4% | 0.0% | u | -24.8%
Cc1occc(=O)c1OC(=O)Nc1ccc(Cl)c(Cl)c1 | 4.61µM* | -77.7* | -0.1% | 10µM* | 2.91µM* | -66.3%
Cc1ccc(S(=O)(=O)N2CCCC2CNC(=O)c2ccccc2)cc1 (stereo not given) | -29.4% | 10.9 | x | -14.0% | u | -3.7%
CN(Cc1ccc(F)cc1)C(=O)c1cc(S(=O)(=O)N2CCCCC2)ccc1N1CCOCC1 | 16.4µM* | -5.1 | 1.8% | 3.1% | u | -76.1%
COc1cc(N)ccc1Nc1c2ccccc2nc2ccccc12 | 1.46µM* | -24.0 | x | u | 0.82µM* | -73.7%
CN(C)c1ccc(-c2nn3c(C4CCCCC4)nnc3s2)cc1 | 23.1µM* | -15.7 | 101.9% | 0.0% | 16.4µM* | -16.3%
CCn1c(SCc2cccc(OC)c2)nc2ccccc2c1=O | 20.6µM* | 24.9 | -26.4% | -43.2% | 10.3µM* | -16.1%
CCn1c(CN2CCC(C)CC2)nc2cc(S(=O)(=O)N3CCCCC3)ccc21 | 13µM* | -9.6 | x | -12.7% | u | -49.3%
O=C(NCc1ccccc1)C(=O)Nc1nc(C23CC4CC(CC(C4)C2)C3)cs1 | u | 23.0 | 3.8% | 27.0% | 23.1µM* | -4.9%
CCCCc1cc(O)c(CCCC)c(O)c1 | 13µM* | u | -1.6% | u | 20.6µM* | -24.0%
